# Hits are enriched below; roughly 1.7% of the tested compounds scored in any of these assays.
# LDHA inh – inhibitors of human lactate dehydrogenase A. hit rate 0.15% among 480,000. activity change, % (values are at about 110 or 230 µM). P00338. purified LDHA, NADH/diaphorase-resazurin fluorescence; active compounds read low. AID 1347041; in the data active = activity change below about -30%; inconclusive = mostly about -25% to -30%;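 note: plate controls were DMSO wells for no effect and wells without enzyme for full effect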
#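 Human LDH5 (2 nM) was incubated with 0.06 mM NADH and 0.2 mM pyruvate for 5 min at room temperature in Tris pH 7.4. Remaining NADH was coupled through diaphorase/resazurin, and resorufin fluorescence was read at 0 and 20 min.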
# PTHR1 ag – PTHR1 (human) receptor agonism | hit rate 0.075% among 410,000 | Q03431 | HEK293 GP2 PTHR1 cells, GloSensor cAMP luminescence, 1 h | Potency, µM (top dose mostly 115 µM), for the others: top-dose activation, usual class: activators; note: potency is the fitted concentration of half-maximal effect; nearly all actives have a fitted effect of over 55% in size
# Target sequence (Q03431 whole entry, looked up): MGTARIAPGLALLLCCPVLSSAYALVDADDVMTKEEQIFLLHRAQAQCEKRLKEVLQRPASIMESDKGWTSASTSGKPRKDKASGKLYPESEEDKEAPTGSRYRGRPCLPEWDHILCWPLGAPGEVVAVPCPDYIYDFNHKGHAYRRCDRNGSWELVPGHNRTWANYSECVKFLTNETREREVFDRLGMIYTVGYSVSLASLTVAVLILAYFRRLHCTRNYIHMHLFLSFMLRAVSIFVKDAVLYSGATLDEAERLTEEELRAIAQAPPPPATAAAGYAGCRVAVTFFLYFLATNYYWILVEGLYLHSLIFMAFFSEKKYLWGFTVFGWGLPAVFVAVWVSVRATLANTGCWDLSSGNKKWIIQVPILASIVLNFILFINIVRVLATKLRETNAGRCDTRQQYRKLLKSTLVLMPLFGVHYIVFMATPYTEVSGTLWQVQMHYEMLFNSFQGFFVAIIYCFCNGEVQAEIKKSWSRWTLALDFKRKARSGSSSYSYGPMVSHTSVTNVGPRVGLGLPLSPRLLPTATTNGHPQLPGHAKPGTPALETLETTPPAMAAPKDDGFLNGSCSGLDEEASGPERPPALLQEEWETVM
#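 HEK-293-derived GP2 cells expressing PTHR1 and a GloSensor cAMP reporter, 3,000/well, plated overnight, given luciferin plus IBMX (each 0.5 mM as added) for 1 h at 37 °C, then compound for 1 h at 37 °C. Luminescence was read after 15 min at room temperature.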
# GLP1R cytotox – cytotoxic in the GLP-1 receptor inverse agonist counter-screen; HEK293 cAMP-luciferase reporter cells, luminescence, 24 h; Potency, µM (top dose mostly 38.3 µM), for the others: at the highest dose activity change, negative = inhibition, most hits filed as inhibitors; hit rate 0.13% among 410,000;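 note: loss of luciferase light is scored as toxicity; potency is the fitted concentration of half-maximal effect; % is set by controls: 0 for no effect and ±100 for the full control effect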
#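 Quantitative HTS format, 1536 wells, 200 cells/uL seeded. Compounds: 23 nL, 24 h, 37 °C. Detection: luciferase reagent, luminescence at 12 min RT; decreased signal taken as cytotoxic.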
# GLP-1R inv ag – inverse agonists of human GLP-1 receptor; Potency, µM (series often up to 38.3 µM), inactives show at the highest dose activity change, negative = inhibition, most hits filed as inhibitors; HEK293 GLP-1R CRE-luciferase, luminescence, 24 h; GLP-1R form is constitutively active; hit rate 1.6% among 410,000; P43220; AID 624417; note: potency is the fitted concentration of half-maximal effect; % is set by controls: 0 for no effect and ±100 for the full control effect; nearly all actives have a fitted effect of over 55% in size
#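 HEK293 cells stably co-expressing a cAMP-responsive luciferase reporter and constitutively active GLP-1R were seeded, incubated 12 h, then exposed to compounds for 24 h at 37 C. Luminescence was read 12 min after detection reagent; inverse agonists lower signal.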
# IDH1 R132H inh – blocks human mutant IDH1 R132H enzyme. O75874. IDH1-R132H enzyme, NADPH consumption, diaphorase/resazurin fluorescence. Potency, µM (top dose mostly 76.6 µM), for inactives: at the top dose activity change, negative = inhibition, hits mostly inhibitors. hit rate 0.093% among 390,000; note: potency is the fitted concentration of half-maximal effect; % is set by controls: 0 for no effect and ±100 for the full control effect; nearly all actives have a fitted effect of over 65% in size
#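 IDH1-R132H (0.5 ug/mL) preincubated 30 min with compound, then NADPH (0.016 mM) and alpha-KG (2 mM) added; 80 min at RT, pH 7.5. Remaining NADPH coupled via diaphorase/resazurin to fluorescence (540/590 nm); concentration-response curves normalized to no-enzyme control.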
# GLP-1R agonist – GLP-1 receptor (human) agonism | P43220 | HEK293 GLP-1R CRE-luciferase, luminescence, 4-6 h; cells express a hypersensitive GLP-1R form | Potency, µM (highest dose often 45.6 µM), for inactives: top-dose activation, hits mostly activators | hit rate 0.007% among 380,000 | AID 624172; note: potency is the fitted concentration of half-maximal effect; % of control where 0% means no effect
# IDH1 autofl – interferes with resorufin fluorescence in IDH1 counter-screen | inhibition of signal, % at 51.2 µM | AID 623980 | 750 tested, under 10 active | shares compounds with IDH1 R132H inh | Resorufin detection reagent fluorescence interference, cell-free;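 note: 0% = wells with normal resorufin and full inhibition = wells lacking resorufin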
# WT IDH1 inh – wild-type IDH1 (human) inhibition counterscreen. shares compounds with IDH1 R132H inh. WT IDH1 enzyme, NADPH diaphorase/resazurin fluorescence. Potency, µM (highest dose often 115 µM), without a hit: at the top dose activity change, negative = inhibition, most hits filed as inhibitors. hit rate 9% among 750. AID 623995;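 note: potency is the fitted concentration of half-maximal effect; 0% = full WT IDH1 enzyme control and full inhibition = no enzyme wells; nearly all actives have a fitted effect of over 55% in size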
# IDH1 R132H conf – inhibits human mutant IDH1 enzyme in cherrypick confirmation; shares compounds with IDH1 R132H inh; hit rate 83% among 750; Potency, µM (highest dose often 76.6 µM), for inactives: at the top dose activity change, negative = inhibition, actives largely listed as inhibitors; AID 624002; IDH1 R132H enzyme, NADPH diaphorase/resazurin fluorescence; note: potency is the fitted concentration of half-maximal effect; nearly all actives have a fitted effect of over 50% in size
# * marks the source's active call; other numbers are inactive results; i = inactive; ? = inconclusive; · = no result given; [ ] = another dose, or the depositor's remark. Unless noted, calls come from the whole dose curve; as a rule, active = well fitted curve in the direction sought with a large enough effect; inconclusive = small, poorly fitted or top-dose-only effect, or another doubt; inactive = no such curve, though single readings can be large; an effect the other way counts as inactive or inconclusive.
SMILES,LDHA inh,PTHR1 ag,GLP1R cytotox,GLP-1R inv ag,IDH1 R132H inh,GLP-1R agonist,IDH1 autofl,WT IDH1 inh,IDH1 R132H conf
CCc1ccccc1Nc1nn2c(=O)c3ccc(C(=O)NCCc4ccccc4)cc3nc2s1,2,-4%,7%,-3%,-4%,3%,·,·,·
CCC(=O)N(CCC1(c2ccccc2OC)CCOC(C(C)C)C1)Cc1ccco1 (stereo unspecified),8,i,3%,?,?,7%,3,7%,40µM*
Cc1ccc(CSC2=Nc3ccccc3C3=NC(CCC(=O)NCCc4ccccc4)C(=O)N23)cc1 (stereo unspecified),-4,-15%,0%,-23%,?,·,1,4%,-9%
NNC(=O)c1cccc(COc2ccccc2Br)c1,-8,-17%[57.5 µM],2%,?,-8%,-9%,·,·,·
CN1CCN(c2ccc(S(=O)(=O)N3CCCCC3)cc2NC(=O)/C=C/c2ccc(OC(F)F)cc2)CC1,1,-14%,?,?,1%,0%,·,·,·
CCOC(=O)c1c(NC(=O)COC(=O)c2ccccc2NC)sc(C(=O)N(C)C)c1C,1,-36%,-13%,?,12µM*,7%,-4,10%,4.5µM*
Cc1cccc(N(C(=O)c2ccco2)C(C(=O)NC2CCCC2)c2ccco2)c1C (stereo unspecified),-2,6%,8%,?,?,5%,-5,8%,20µM*
COc1cccc(CN2CCCCC2)c1OC,4,·,·,·,·,·,·,·,·
N#Cc1nc(-c2ccc(S(=O)(=O)N3CCCC3)cc2)oc1NCc1ccco1,5,·,·,·,·,·,·,·,·
COc1ccc(-c2cc3nc(C4CCN(C(=O)OC(C)(C)C)CC4)c(C(=O)O)cn3n2)cc1,-5,-1%[57.5 µM],-21%,0%,21µM*,?,-6,79µM*,16µM*
C[C@@H]1C[C@H]2[C@@H]3CCC4=CC(=O)C=C[C@]4(C)[C@@]3(Cl)[C@@H](O)C[C@]2(C)[C@@]1(OC(=O)c1ccco1)C(=O)CCl,-20,-34%,-16%,?,35µM*,0%,0,12%,8.9µM*
CC(=O)C1=C(c2ccc(Cl)c(Cl)c2)N(C(C)=O)n2c(C)nnc2S1,-8,i,-21%,11µM*,45µM*,·,0,314%,40µM*
CCOc1ccc(NC(=O)CN2C(=O)C(c3ccccc3)=NC23CCC(C)CC3)cc1 (stereo unspecified),-5,i,-25%,?,22µM*,·,2,3%,16µM*
CCc1nnc(NC(=O)C2CC(c3ccccc3)=NO2)s1 (stereo unspecified),-4,·,·,·,·,·,·,·,·
COc1cc(NS(=O)(=O)c2ccc(NC(=S)NC(=O)/C=C/c3ccc(F)cc3)cc2)ncn1,-13,-27%,24%,15%,6.6µM*,1%,-8,11µM*,1.4µM*
Cc1cc(N(CCO)CCO)ccc1C(c1ccc(N(CCO)CCO)cc1C)c1ccccc1Cl,7,-1%,?,0%,26µM*,-9%,7,?,7.1µM*
O=C(NC1CCCC1)C(c1ccccc1)N(C(=O)c1csnn1)c1ccccc1F (stereo unspecified),-17,i,4%,-9%,?,12%,-7,-2%,25µM*
CCCCc1c(C)[nH]n(-c2nc(C)c(C(=O)Nc3ccccc3)s2)c1=O,-3,·,·,·,·,·,·,·,·
CSc1nn(Cc2ccc(C)cc2)c(N)c1S(=O)(=O)c1ccccc1,-9,-33%,-2%,?,32µM*,-8%,2,-2%,10µM*
Cn1c2ccccc2c2ccc3c(c21)C(=O)C=CC3=O,19,-4%,-22%,21%,23µM*,-4%,0,-30%,10µM*
O=C(CCCC(=O)N(c1ccc2c(c1)OCCO2)C(C(=O)NC1CCCCC1)c1ccc(F)cc1)Nc1ccccn1 (stereo unspecified),-5,i,-9%,-27%,9.3µM*,3%,-8,2%,13µM*
O=C(CCCn1c(=O)oc2ccccc21)Nc1ccc(-c2nnc3n2CCCCC3)cc1,0,·,·,·,·,·,·,·,·
O=C(O)CNS(=O)(=O)c1ccc(Br)c2ccccc12,-1,·,·,·,·,·,·,·,·
COc1ccccc1NCC(=O)c1ccc(C)c(C)c1,-2,-10%,1%,15%,-18%,0%,·,·,·
COc1ccc(Cl)cc1NC(=O)CN1Cc2ccccc2C1=O,-9,i,3%,-24%,-6%,·,·,·,·
SMILES,LDHA inh,PTHR1 ag,GLP1R cytotox,GLP-1R inv ag,IDH1 R132H inh,GLP-1R agonist,IDH1 autofl,WT IDH1 inh,IDH1 R132H conf
NC(=O)Nc1ccc(Cl)c(NS(=O)(=O)c2ccccc2Br)c1,9,·,·,·,·,·,·,·,·
Cc1ccc(CN2CCSCC2)cc1,-6,-14%,-8%,12%,-2%,-6%,·,·,·
Cc1ccc(C)c(S(=O)(=O)c2nnn3c2nc(Nc2ccc(F)c(Cl)c2)c2sccc23)c1,5,-30%,-14%,9%,?,·,4,-3%,?
Cc1cc(C)cc(N(CC(=O)NC2CCCCC2)C(=O)c2ccc(C)s2)c1,-11,i,-28%,20%,?,6%,3,2%,20µM*
O=C(O)c1ccc(O)c(Cl)c1,-25,·,·,·,·,·,·,·,·
N#Cc1ccc(OCCOC(=O)c2ccco2)cc1,-4,·,·,·,·,·,·,·,·
COc1cc(C2c3c(-c4cc(Cl)c(C)cc4O)n[nH]c3C(=O)N2Cc2cccnc2)ccc1O (stereo unspecified),2,i,17%,141%,?,2%,-1,-3%,45µM*
O=C(Nc1cccc(Cl)c1)c1n[nH]c(=O)c2ccccc12,-6,·,·,·,·,·,·,·,·
CCC(C)(C)NC(=O)C(c1ccc(C)o1)N(Cc1cccs1)C(=O)Cn1nnc2ccccc21 (stereo unspecified),-6,-12%[57.5 µM],-17%,-14%,?,4%,-4,-5%,22µM*
COc1cc2cc(-c3ccc(O)cc3O)nc(C)c2cc1OC,-1,-7%,-30%,15%,?,27%,-10,3%,28µM*

# Bioassay records deposited in PubChem BioAssay by National Center for Advancing Translational Sciences (NCATS).
